Counter-ions that a name gives are not always drawn. ± gives the standard deviation of the averaged measurements. In all, about 1,300 compounds were measured (“normalised cell viability”: median about 1, lowest 2% from about 0.15 on). The entries come from a sample that favours the lowest values as a whole.
Test system: V-C8 + BRCA2 (BRCA2-proficient hamster cells)
Assay: normalised cell viability (fraction of plate median); higher = more viable cells (less toxic)
Conditions: 5 µM
Summary of the method: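 Hamster V-C8 cells with and without restored BRCA2 were exposed in 96-well plates to library drugs at 5 μM for 3 days (screen 1) or 6 days (screen 2). Cell viability was scored by resazurin assay, then median-plate normalised, averaging triplicate wells.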

Question: How did the normalised cell viability (treatment time: 3 days) turn out when `Fc1ccc(C(OCCN2CCN(CCCc3ccccc3)CC2)c2ccc(F)cc2)cc1` was run?
Answer: Its normalised cell viability is 0.18 ± 0.0028.

Question: What about the normalised cell viability (treatment time: 6 days) of the same compound?
Answer: The normalised cell viability was 0.191 ± 0.0064.

Question: Which results are given for `CCC(C)C1O[C@]2(C=C[C@@H]1C)C[C@@H]1CC(C/C=C(\C)[C@@H](OC3C[C@H](OC)[C@@H](OC4C[C@H](OC)[C@@H](O)[C@H](C)O4)[C@H](C)O3)[C@@H](C)/C=C/C=C3\COC4[C@H](O)C(C)=CC(C(=O)O1)[C@]34O)O2` (stereo not given in full) [Avermectin B1a]?
Answer: normalised cell viability (treatment time: 3 days): 0.303 ± 0.021; normalised cell viability (treatment time: 6 days): 0.193 ± 0.025

Question: Which normalised cell viability (treatment time: 3 days) does the source give for `CCC(=O)O[C@@](Cc1ccccc1)(c1ccccc1)[C@@H](C)CN(C)C` [Levopropoxyphene napsylate] here?
Answer: Its normalised cell viability is 0.979 ± 0.083.

Question: What about the normalised cell viability (treatment time: 6 days) of the same compound?
Answer: Its normalised cell viability is 1.058 ± 0.0096.

Question: With `COc1ccc(CCN2CCC(Nc3nc4ccccc4n3Cc3ccc(F)cc3)CC2)cc1` [Astemizole] as the compound, how does the normalised cell viability (treatment time: 3 days) read?
Answer: The normalised cell viability was 0.118 ± 0.0065.

Question: What about the normalised cell viability (treatment time: 6 days) of the same compound?
Answer: The normalised cell viability was 0.102 ± 0.0063.

Question: How did the normalised cell viability (treatment time: 3 days) turn out when `CN1[C@@H]2CC[C@H]1C[C@@H](OC(=O)C(CO)c1ccccc1)C2` (stereo not given in full) [Atropine sulfate monohydrate] was run?
Answer: The normalised cell viability was 0.925 ± 0.033.

Question: And the normalised cell viability (treatment time: 6 days)?
Answer: The normalised cell viability was 0.988 ± 0.053.

Question: What does the source list for `C=C1[C@@H]2CC[C@H]3[C@]4(C)C[C@H](O[C@@H]5O[C@H](CO)[C@@H](OS(=O)(=O)O)[C@H](OS(=O)(=O)O)[C@H]5OC(=O)CC(C)C)C[C@@H](C(=O)O)[C@H]4CC[C@]3(C2)[C@@H]1O` [Atractyloside potassium salt]?
Answer: normalised cell viability (treatment time: 3 days): 1.08 ± 0.093; normalised cell viability (treatment time: 6 days): 1.15 ± 0.031

Question: What does the source list for `O=C(CCCN1CCC2(CC1)C(=O)NCN2c1ccccc1)c1ccc(F)cc1` [Spiperone]?
Answer: normalised cell viability (treatment time: 3 days): 1.07 ± 0.04; normalised cell viability (treatment time: 6 days): 0.997 ± 0.072

Question: Which normalised cell viability (treatment time: 3 days) does the source give for `CN1CCC2(C)c3cc(O)ccc3N(C)C12` (single isomer, unassigned; (-)) [(-)-Eseroline fumarate salt] here?
Answer: The normalised cell viability was 0.694 ± 0.028.

Question: And the normalised cell viability (treatment time: 6 days)?
Answer: Its normalised cell viability is 0.769 ± 0.015.

Question: With `COc1ccc2c(c1)[C@]13CCCC[C@@H]1[C@H](C2)N(C)CC3` [Dextromethorphan hydrobromide monohydrate] as the compound, how does the normalised cell viability (treatment time: 3 days) read?
Answer: The normalised cell viability was 1.13 ± 0.078.

Question: And the normalised cell viability (treatment time: 6 days)?
Answer: Its normalised cell viability is 1.02 ± 0.054.

Question: Which normalised cell viability (treatment time: 3 days) does the source give for `CO[C@]12C[C@@H](COC(=O)c3cncc(Br)c3)CN(C)[C@@H]1Cc1cn(C)c3cccc2c13` [Nicergoline] here?
Answer: The normalised cell viability was 0.81 ± 0.019.

Question: And the normalised cell viability (treatment time: 6 days)?
Answer: The normalised cell viability was 0.926 ± 0.01.

Question: With `CCCCCC[C@H]1C(=O)O[C@H](C)[C@H](NC(=O)c2cccc(NC=O)c2O)C(=O)O[C@@H](C)[C@@H]1OC(=O)CC(C)C` [Antimycin A] as the compound, how does the normalised cell viability (treatment time: 3 days) read?
Answer: The normalised cell viability was 0.148 ± 0.012.

Question: What about the normalised cell viability (treatment time: 6 days) of the same compound?
Answer: The normalised cell viability was 0.124 ± 0.011.

Question: `COc1cc([C@@H]2c3cc4c(cc3[C@H](O)[C@H]3COC(=O)[C@H]23)OCO4)cc(OC)c1OC` [Podophyllotoxin] was tested. Which normalised cell viability (treatment time: 3 days) did it give?
Answer: The normalised cell viability was 0.143 ± 0.0046.

Question: What about the normalised cell viability (treatment time: 6 days) of the same compound?
Answer: The normalised cell viability was 0.136 ± 0.016.

Question: Which results are given for `C=C1CC[C@@]2(O)[C@H]3Cc4ccc(O)c5c4[C@@]2(CCN3CC2CC2)[C@H]1O5` [Nalmefene hydrochloride]?
Answer: normalised cell viability (treatment time: 3 days): 1 ± 0.043; normalised cell viability (treatment time: 6 days): 1.07 ± 0.15

Question: For `CCC(=O)O[C@H]1CC[C@H]2[C@@H]3CCC4=CC(=O)CC[C@]4(C)[C@H]3CC[C@]12C` [Testosterone propionate], which normalised cell viability (treatment time: 3 days) is on record?
Answer: The normalised cell viability was 0.906 ± 0.085.

Question: What about the normalised cell viability (treatment time: 6 days) of the same compound?
Answer: The normalised cell viability was 1 ± 0.1.

Question: What does the source list for `CNCC(O)c1ccc(O)cc1` (racemic) [(+,-)-Synephrine]?
Answer: normalised cell viability (treatment time: 3 days): 1.01 ± 0.085; normalised cell viability (treatment time: 6 days): 1.01 ± 0.022

Question: What does the source list for `CC(=O)NC1CCSC1=O` (racemic) [N-Acetyl-DL-homocysteine Thiolactone]?
Answer: normalised cell viability (treatment time: 3 days): 1.05 ± 0.096; normalised cell viability (treatment time: 6 days): 1.06 ± 0.11

Question: Which results are given for `CC(C)[N+](C)(CCC(C(N)=O)(c1ccccc1)c1ccccc1)C(C)C` [Isopropamide iodide]?
Answer: normalised cell viability (treatment time: 3 days): 1.04 ± 0.062; normalised cell viability (treatment time: 6 days): 1.02 ± 0.11

Question: `CC(CCc1ccccc1)NC(C)C(O)c1ccc(O)cc1` (stereo not given) [Nylidrin] was tested. Which normalised cell viability (treatment time: 3 days) did it give?
Answer: Its normalised cell viability is 1.02 ± 0.0065.

Question: What about the normalised cell viability (treatment time: 6 days) of the same compound?
Answer: Its normalised cell viability is 1.02 ± 0.051.

Question: What does the source list for `C[C@@H]1C[C@@H]([C@H](O)CC2CC(=O)NC(=O)C2)C(=O)[C@@H](C)C1` [Cycloheximide]?
Answer: normalised cell viability (treatment time: 3 days): 0.146 ± 0.008; normalised cell viability (treatment time: 6 days): 0.138 ± 0.016

Question: With `C[C@@H]1CC[C@H]2[C@@H](C)C(=O)O[C@@H]3O[C@@]4(C)CC[C@@H]1[C@]32OO4` [Artemisinin] as the compound, how does the normalised cell viability (treatment time: 3 days) read?
Answer: Its normalised cell viability is 0.794 ± 0.024.

Question: And the normalised cell viability (treatment time: 6 days)?
Answer: The normalised cell viability was 0.87 ± 0.095.

Question: Which results are given for `C[C@]12C[C@H]3S[C@H]3C[C@@H]1CC[C@@H]1[C@@H]2CC[C@]2(C)[C@@H](O)CC[C@@H]12` [Epitiostanol]?
Answer: normalised cell viability (treatment time: 3 days): 1.02 ± 0.019; normalised cell viability (treatment time: 6 days): 1.05 ± 0.022

Question: Which results are given for `CN1[C@@H]2CC[C@H]1C[C@@H](OC1c3ccccc3CCc3ccccc31)C2` [Deptropine citrate]?
Answer: normalised cell viability (treatment time: 3 days): 0.931 ± 0.016; normalised cell viability (treatment time: 6 days): 0.869 ± 0.065

Question: Which normalised cell viability (treatment time: 3 days) does the source give for `CCCC(C)(COC(N)=O)COC(=O)NC(C)C` (stereo not given) [Carisoprodol] here?
Answer: Its normalised cell viability is 0.992 ± 0.042.

Question: What about the normalised cell viability (treatment time: 6 days) of the same compound?
Answer: The normalised cell viability was 1.09 ± 0.04.

Question: Which results are given for `C[C@]12CC[C@H](O)C[C@H]1CC[C@@H]1[C@@H]2C[C@@H](O)[C@]2(C)[C@@H](C3=CC(=O)OC3)CC[C@]12O` [Digoxigenin]?
Answer: normalised cell viability (treatment time: 3 days): 0.962 ± 0.11; normalised cell viability (treatment time: 6 days): 0.986 ± 0.056

Question: `C[CH2][Hg][S]c1ccccc1C(=O)[O-].[Na+]` [Thimerosal] was tested. Which normalised cell viability (treatment time: 3 days) did it give?
Answer: Its normalised cell viability is 0.106 ± 0.0062.

Question: What about the normalised cell viability (treatment time: 6 days) of the same compound?
Answer: Its normalised cell viability is 0.118 ± 0.007.

Question: `NCCC(O)C(=O)NC1CC(N)C(OC2OC(CN)C(O)[C@H](O)[C@@H]2N)[C@H](OC2O[C@H](CO)[C@@H](O)[C@@H]2O)[C@@H]1O` (stereo not given in full) [Butirosin disulfate salt] was tested. Which normalised cell viability (treatment time: 3 days) did it give?
Answer: The normalised cell viability was 0.979 ± 0.026.

Question: What about the normalised cell viability (treatment time: 6 days) of the same compound?
Answer: The normalised cell viability was 0.868 ± 0.3.

Question: Which results are given for `CC[C@@]1(O)C(=O)OCc2c1cc1n(c2=O)Cc2cc3ccccc3nc2-1` [Camptothecine (S,+)]?
Answer: normalised cell viability (treatment time: 3 days): 0.142 ± 0.014; normalised cell viability (treatment time: 6 days): 0.124 ± 0.012

Question: For `OC(c1ccccc1)(c1ccccc1)C1CCNCC1` [Azacyclonol], which normalised cell viability (treatment time: 3 days) is on record?
Answer: The normalised cell viability was 0.985 ± 0.041.

Question: And the normalised cell viability (treatment time: 6 days)?
Answer: Its normalised cell viability is 1.03 ± 0.042.

Question: Which results are given for `CC(C)(N)Cc1ccccc1` [Phentermine hydrochloride]?
Answer: normalised cell viability (treatment time: 3 days): 1 ± 0.041; normalised cell viability (treatment time: 6 days): 0.995 ± 0.023

Question: What does the source list for `NCC(CC(=O)O)c1ccc(Cl)cc1` (racemic) [Baclofen (R,S)]?
Answer: normalised cell viability (treatment time: 3 days): 0.897 ± 0.079; normalised cell viability (treatment time: 6 days): 0.956 ± 0.083

From the supplement of paper PMC6609913
